Experimental data: the supplement of paper PMC12297408
“And” between values parts separate entries of the source, which are not always exact repeats. Equal entries are not always repeated. Structures can show the parent of a compound that is named as a salt.

test system: Plasmodium falciparum NF54/iGP1_RE9H ulg8 stage V gametocytes; assay: gametocyte viability (luciferase signal relative to DMSO control) (% of DMSO control); higher = less gametocytocidal activity, active = 50 or less; settings: concentration: 1 µM; exposure time: 72 h
Method in brief: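 Gametocyte viability is reported relative to the average of DMSO vehicle wells on the same plate. The assay used day-12 stage V NF54/iGP1_RE9Hulg8 gametocytes at ~2.5% gametocytemia and 3% hematocrit, in 0.5% Albumax II medium, added to 96-well plates of compounds spotted in nanolitre volumes for final 10 µM or 1 µM, one well each. After 72 h at 37 °C, 90 µl was mixed with 10 µl D-luciferin (30 mg/ml), and luminescence was recorded with an IVIS Lumina II.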

Row | Compound | gametocyte viability
1 | CC1(C)CNc2cc(NC(=O)c3cccnc3NCc3ccncc3)ccc21 [Motesanib Diphosphate] | 97 (inactive)
2 | N#CC(C#N)=C(N)/C(C#N)=C/c1cc(O)c(O)c(O)c1 | 110 (inactive)
3 | O=c1c(O)c(-c2ccc(O)c(O)c2)oc2cc(O)cc(O)c12 [Quercetin (Sophoretin)] | 105 (inactive)
4 | CNC(=O)CN1CCC(Oc2cc3c(Nc4cccc(Cl)c4F)ncnc3cc2OC)CC1 | 103 (inactive)
5 | CNCCNS(=O)(=O)c1cccc2cnccc12 | 104 (inactive)
6 | C=CC(=O)Nc1cccc(Oc2nc(Nc3ccc(N4CCN(C)CC4)cc3OC)ncc2Cl)c1 | 91.9 (inactive)
7 | O=c1cc(-c2cccc3c2Sc2ccccc2S3)oc(N2CCOCC2)c1 | 110 (inactive)
8 | COc1cc2c(N3CCN(C(=O)Nc4ccc(OC(C)C)cc4)CC3)ncnc2cc1OCCCN1CCCCC1 [Tandutinib (MLN518)] | 98.8 (inactive)
9 | CNC(=O)c1cc(Oc2ccc(NC(=O)Nc3ccc(Cl)c(C(F)(F)F)c3)c(F)c2)ccn1 [Regorafenib (BAY 73-4506)] | 95.1 (inactive)
10 | Cn1c(=O)c(F)c(Nc2ccc(I)cc2F)c2c(=O)n(C[C@@H](O)CO)cnc21 | 108 (inactive)
11 | O=C1NC(=O)/C(=C/c2ccc3c(c2)OC(F)(F)O3)S1 | 103 (inactive)
12 | CCN(CCO)CCCOc1ccc2c(Nc3cc(CC(=O)Nc4cccc(F)c4)[nH]n3)ncnc2c1 [Barasertib (AZD1152-HQPA)] | 104 (inactive)
13 | CO[C@@H]1[C@H](N(C)C(=O)c2ccccc2)C[C@H]2O[C@]1(C)n1c3ccccc3c3c4c(c5c6ccccc6n2c5c31)C(=O)NC4 | 91.1 (inactive)
14 | Nc1nc2ncnc-2c[nH]1 [2-Aminopurine] | 97.6 (inactive)
15 | O=S(=O)(c1cccc2c(Cl)cccc12)N1CCCNCC1 | 93.2 (inactive)
16 | CCCNC(=O)Nc1ccc(Oc2ncnc3cc(OC)c(OC)cc23)cc1Cl | 97.6 (inactive)
17 | Nc1ncnc2c1c(I)cn2[C@@H]1O[C@H](CO)[C@@H](O)[C@H]1O [5-Iodotubericidin] | 103 (inactive)
18 | Cn1cnc2c(F)c(Nc3ccc(Br)cc3Cl)c(C(=O)NOCCO)cc21 [AZD6244 (Selumetinib)] | 102 (inactive)

Row | Compound | gametocyte viability
19 | Oc1ccc(-c2nc(-c3ccc(F)cc3)c(-c3ccncc3)[nH]2)cc1 | 112 (inactive) and 117 (inactive)
20 | COc1cc2ncnc(Nc3cccc(Cl)c3)c2cc1OC | 109 (inactive)
21 | Nc1cc(C(F)(F)F)c(-c2cc(N3CCOCC3)nc(N3CCOCC3)n2)cn1 | 107 (inactive)
22 | O=Nc1c(-c2c(O)[nH]c3ccccc23)[nH]c2ccccc12 [Indirubin-3'-monooxime] | 90.1 (inactive)
23 | Fc1cc(-c2cccc3ncc(-c4cnn(C5CCNCC5)c4)nc23)cc(F)c1CN1CCOCC1 | 107 (inactive)
24 | Cc1ccc(Nc2nccc(N(C)c3ccc4c(C)n(C)nc4c3)n2)cc1S(N)(=O)=O [Pazopanib HCl] | 98 (inactive)
25 | NCCNS(=O)(=O)c1cccc2cnccc12 | 105 (inactive)
26 | COc1cc2ncc(-c3ccccc3)nc2cc1OC | 99.5 (inactive)
27 | Nc1ncnc2c1c(-c1cccc(OCc3ccccc3)c1)cn2C1CC(CN2CCCC2)C1 (stereo unspecified) | 94.4 (inactive)
28 | COc1ccc(-c2ccc3c(N4CCOC[C@@H]4C)nc(N4CCOC[C@@H]4C)nc3n2)cc1CO | 96.5 (inactive)
29 | O=C1Cc2c([nH]c3ccc(Br)cc23)-c2ccccc2N1 [Kenpaullone] | 62.2 (inactive)
30 | Cc1cn(-c2cc(NC(=O)c3ccc(C)c(Nc4nccc(-c5cccnc5)n4)c3)cc(C(F)(F)F)c2)cn1 [Nilotinib (AMN-107)] | 111 (inactive)
31 | Cc1c(NC(=O)OC[C@@H]2COCCN2)cn2ncnc(Nc3ccc4c(cnn4Cc4cccc(F)c4)c3)c12 | 85.8 (inactive)
32 | N#Cc1c(O)c2c(-c3ccc(-c4ccccc4O)cc3)csc2[nH]c1=O | 97.7 (inactive)
33 | N#C/C(=C\c1ccc(O)c(O)c1)C(=O)Nc1ccccc1 | 99.6 (inactive)
34 | O=c1cc(N2CCOCC2)oc2c(-c3ccccc3)cccc12 | 105 (inactive) and 79.5 (inactive)
35 | CNC(=O)c1cc(COc2nnc(Nc3ccc(Cl)cc3)c3ccoc23)ccn1 [Telatinib (BAY 57-9352)] | 115 (inactive)
36 | CC(C)n1cnc2c(NCc3ccccc3)nc(NCCO)nc21 [N9-isopropyl-olomoucine] | 92.7 (inactive)
